Assay results from PubChem BioAssay (Tox21).
Records with an inconclusive call do not appear. Calls of active or inactive are those of the source. Unless noted, calls come from the whole dose curve; as a rule, active = well fitted curve in the direction sought with a large enough effect in the repeat runs; inconclusive = weak or mixed curves; inactive = no such curve, though single readings can be large; an effect the other way counts as inactive or inconclusive.

Legend:
[1] = qHTS assay to identify small molecule agonists of the peroxisome proliferator-activated receptor delta (PPARd) signaling pathway - cell viability counter screen (AID 743211); note: nearly all actives have a fitted effect of over 55% in size
Summary of the method: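 qHTS cell viability: PPARd-bla HEK293H; 17 h cpd, 37C; CellTiter-Glo, luminescence at 30 min RT.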

[2] = target: Peroxisome proliferator-activated receptor delta (Homo sapiens) (UniProt Q03181); assay: qHTS assay to identify small molecule agonists of the peroxisome proliferator-activated receptor delta (PPARd) signaling pathway (AID 743212; calls by dose curve)
Summary of the method: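 Quantitative high-throughput agonist screen in a HEK293H beta-lactamase reporter line under UAS control. Compounds in DMSO, at 37 C. Fluorescence read after 2 h with FRET substrate at room temperature.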

[3] = target: Peroxisome proliferator-activated receptor delta (Homo sapiens) (UniProt Q03181); assay: qHTS assay to identify small molecule antagonists of the peroxisome proliferator-activated receptor delta (PPARd) signaling pathway (AID 743215; active = well fitted inhibition curve with a large enough effect in the signal ratio in the repeat runs, not every such curve was filed as active; the % refers to the signal ratio;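 note: cells stimulated with agonist L165041 at 300 nM final during compound exposure; series mostly up to about 62 µM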)
Summary of the method: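 PPARd UAS-bla HEK293H cells were pre-incubated 5 h at 37 C, then given test compounds in DMSO plus agonist L165041 (300 nM final). After 17 h at 37 C, beta-lactamase FRET substrate was added; fluorescence read after 2 h at room temperature.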

[4] = qHTS assay to identify small molecule agonists of the farnesoid-X-receptor (FXR) signaling pathway - cell viability counter screen (AID 743218); note: nearly all actives have a fitted effect of over 45% in size
Summary of the method: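 FXR-UAS-bla HEK 293T cells, plated 5 h at 37 C, were exposed to compounds for 16 h at 37 C. CellTiter-Glo was then added to the same wells as the bla readout; luminescence read after 30 min at room temperature.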

[5] = qHTS assay to identify small molecule antagonists of the farnesoid-X-receptor (FXR) signaling pathway - cell viability counter screen (AID 743221; active = well fitted cell-killing curve with a large enough effect in the repeat runs, not every such curve was filed as active; note: nearly all actives have a fitted effect of over 50% in size)
Summary of the method: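 After a 5 h settling period, FXR-bla HEK 293T cells receive compound and chenodeoxycholic acid (50 uM final) and incubate 16 h at 37 C; CellTiter-Glo luminescence, read after 30 min at room temperature, reports cell viability.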

[6] = target: Vitamin D3 receptor (Homo sapiens) (UniProt P11473); assay: qHTS assay to identify small molecule agonists of the vitamin D receptor (VDR) signaling pathway (AID 743222; calls by dose curve)
Summary of the method: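 VDR-bla cells were plated 4 h at 37C/5% CO2, then exposed to compounds in DMSO for 16 h. After LiveBLAzer B/G FRET substrate addition and 2 h at room temperature, beta-lactamase reporter fluorescence was read.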

[7] = target: Vitamin D3 receptor (Homo sapiens) (UniProt P11473); assay: qHTS assay to identify small molecule antagonists of the vitamin D receptor (VDR) signaling pathway (AID 743223; active = well fitted inhibition curve with a large enough effect in the signal ratio in the repeat runs, not every such curve was filed as active; the % refers to the signal ratio)
Summary of the method: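 Reporter line VDR-bla; stimulus 1alpha,25-(OH)2 vitamin D3, 3 nM final; compound co-addition, 16 h 37C/5% CO2; LiveBLAzer B/G substrate 2 h RT; fluorescence intensity.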

[8] = qHTS assay to identify small molecule agonists of the vitamin D receptor (VDR) signaling pathway - cell viability counter screen (AID 743224); note: series mostly up to about 63 µM; nearly all actives have a fitted effect of over 50% in size
Summary of the method: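 VDR-bla cells were preincubated 4 h at 37C/5% CO2, then exposed to compounds for 16 h. After the 2 h room-temperature bla FRET read, CellTiter-Glo was added to the same wells and luminescence read after 30 min.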

[9] = qHTS assay to identify small molecule antagonists of the vitamin D receptor (VDR) signaling pathway - cell viability counter screen (AID 743225); note: nearly all actives have a fitted effect of over 50% in size
Summary of the method: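 Parallel cytotoxicity test: VDR-UAS-bla HEK 293T, 3 nM (final) 1-alpha,25-dihydroxyvitamin D3 with test compound, 16 h, 37C. Endpoint is CellTiter-Glo luminescence in the same wells.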

[10] = qHTS assay to identify small molecule agonists of the NFkB signaling pathway (AID 1159509; active = well fitted curve in the direction sought with a large enough effect in the signal ratio in the repeat runs, not every such curve was filed as active; the % refers to the signal ratio; note: series mostly up to about 61 µM)
Summary of the method: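 NFkB-bla ME-180 cells with a beta-lactamase reporter under an NF-kB response element were plated overnight, treated with compounds in DMSO for 5 hr at 37 C, then loaded with FRET substrate for 1.5 hr at room temperature.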

[11] = qHTS assay to identify small molecule agonists of the NFkB signaling pathway - cell viability counter screen (AID 1159515; calls by dose curve; note: series mostly up to about 61 µM; nearly all actives have a fitted effect of over 55% in size)
Summary of the method: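 NFkB-bla ME-180 cells, 2,000/well, were plated overnight at 37 C, 5% CO2, then exposed to compounds in DMSO for 5 hr. After the bla FRET read, CellTiter-Glo was added to the same wells; luminescence was read after 30 min at room temperature.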

[12] = qHTS assay to identify small molecule agonists of the endoplasmic reticulum stress response signaling pathway (AID 1159516; active = well fitted activation curve with a large enough effect in the signal ratio in the repeat runs, not every such curve was filed as active; the % refers to the signal ratio)
Summary of the method: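 CellSensor ESRE-bla HeLa cells, carrying a beta-lactamase reporter driven by the ER stress response element, were plated overnight and exposed to compounds for 5 hr at 37 C. Reporter activity was read as FRET substrate fluorescence after 2 hr at room temperature.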

[13] = qHTS assay to identify small molecule agonists of the endoplasmic reticulum stress response signaling pathway - cell viability counter screen (AID 1159517; calls by dose curve; note: series mostly up to about 61 µM; nearly all actives have a fitted effect of over 50% in size)
Summary of the method: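 Counter-screen wells were identical to the reporter wells. Cells were plated at 1,500 per well and dosed for 5 hr, then read for luminescence 30 min after CellTiter-Glo addition.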

[14] = qHTS assay to identify small molecule antagonists of the retinoid-related orphan receptor gamma (ROR-gamma) signaling pathway - cell viability counter screen (AID 1159520); note: nearly all actives have a fitted effect of over 50% in size
Summary of the method: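 Tet-on ROR gamma CHO cells were given compounds for 2 hr, then doxycycline hyclate at 1 uM final, and incubated 16 hr at 37 C. Viability was measured as ATP content by CellTiter-Glo luminescence.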

[15] = target: Nuclear receptor ROR-gamma (Homo sapiens) (UniProt P51449); assay: qHTS assay to identify small molecule antagonists of the retinoid-related orphan receptor gamma (ROR-gamma) signaling pathway (AID 1159521)
Summary of the method: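 Decreased RORE-driven luciferase luminescence indicates antagonism. Tet-on RORγ CHO cells received compound, then 1 uM final doxycycline 2 h later; signal read after 16 h incubation.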

[16] = qHTS assay to identify small molecule agonists of the AP-1 signaling pathway - cell viability counter screen (AID 1159525; calls by dose curve; note: nearly all actives have a fitted effect of over 55% in size)
Summary of the method: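 AP-1-bla ME-180 cells in Opti-MEM with 0.5% dialyzed FBS, compound exposure 5 h at 37 C in 15-point titration. Viability read in the same wells as ATP content by CellTiter-Glo luminescence, normalised to tetra-n-octylammonium bromide and DMSO controls.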

[17] = qHTS assay to identify small molecule agonists of the AP-1 signaling pathway (AID 1159526; calls by dose curve)
[18] = qHTS assay to identify small molecule antagonists of the peroxisome proliferator-activated receptor delta (PPARd) signaling pathway - cell viability counter screen (AID 743213); note: nearly all actives have a fitted effect of over 50% in size
Summary of the method: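 HEK293H PPARd UAS-bla cells, 5 h pre-incubation, compound + L165041 300 nM final, 17 h 37 C; B/G FRET substrate 2 h RT; then CellTiter-Glo 30 min RT, luminescence.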

[19] = target: Bile acid receptor (Homo sapiens) (UniProt Q96RI1); assay: qHTS assay to identify small molecule antagonists of the farnesoid-X-receptor (FXR) signaling pathway (AID 743217; active = well fitted inhibition curve with a large enough effect in the signal ratio in the repeat runs, not every such curve was filed as active; the % refers to the signal ratio)
Summary of the method: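 FXR-UAS-bla HEK 293T cells pre-incubated 5 h at 37 °C, then exposed to compounds with chenodeoxycholic acid (50 uM final) for 16 h at 37 °C. Beta-lactamase reporter read by LiveBLAzer B/G FRET substrate fluorescence after 2 h at room temperature.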

[20] = target: Bile acid receptor (Homo sapiens) (UniProt Q96RI1); assay: qHTS assay to identify small molecule agonists of the farnesoid-X-receptor (FXR) signaling pathway (AID 743220; active = well fitted activation curve with a large enough effect in the signal ratio in the repeat runs, not every such curve was filed as active; the % refers to the signal ratio)
Summary of the method: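 Beta-lactamase reporter under UAS control in GeneBLAzer FXR HEK 293T cells (5000/well) measured with LiveBLAzer FRET substrate after 2 h at room temperature. Compound exposure lasted 16 h at 37C.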

Measured: Potency

Sequence of Peroxisome proliferator-activated receptor delta (Homo sapiens) (Q03181 whole entry, looked up): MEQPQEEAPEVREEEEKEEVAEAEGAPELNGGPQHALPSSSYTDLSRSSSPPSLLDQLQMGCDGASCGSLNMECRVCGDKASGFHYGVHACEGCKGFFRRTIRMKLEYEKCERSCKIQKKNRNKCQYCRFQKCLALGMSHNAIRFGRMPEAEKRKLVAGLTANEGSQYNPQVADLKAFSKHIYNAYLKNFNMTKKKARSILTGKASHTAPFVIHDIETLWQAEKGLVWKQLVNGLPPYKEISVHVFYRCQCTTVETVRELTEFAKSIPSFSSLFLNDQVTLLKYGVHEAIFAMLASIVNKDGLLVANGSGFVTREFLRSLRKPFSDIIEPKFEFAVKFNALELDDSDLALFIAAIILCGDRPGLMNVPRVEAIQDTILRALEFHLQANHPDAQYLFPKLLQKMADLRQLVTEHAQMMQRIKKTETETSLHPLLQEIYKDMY
Sequence of Vitamin D3 receptor (Homo sapiens) (P11473 whole entry, looked up): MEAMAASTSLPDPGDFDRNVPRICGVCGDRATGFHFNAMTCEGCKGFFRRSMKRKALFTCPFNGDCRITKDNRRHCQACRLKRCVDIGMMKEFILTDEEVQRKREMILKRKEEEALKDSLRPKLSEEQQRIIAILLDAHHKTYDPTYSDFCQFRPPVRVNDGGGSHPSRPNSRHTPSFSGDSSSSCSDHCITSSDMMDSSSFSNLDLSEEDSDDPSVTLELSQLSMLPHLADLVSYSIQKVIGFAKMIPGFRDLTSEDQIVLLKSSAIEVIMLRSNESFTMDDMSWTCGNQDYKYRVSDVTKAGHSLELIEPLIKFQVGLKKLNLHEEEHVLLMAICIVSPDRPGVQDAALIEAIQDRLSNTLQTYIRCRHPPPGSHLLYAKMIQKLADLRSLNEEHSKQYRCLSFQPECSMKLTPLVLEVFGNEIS
Sequence of Bile acid receptor (Homo sapiens) (Q96RI1 whole entry, looked up): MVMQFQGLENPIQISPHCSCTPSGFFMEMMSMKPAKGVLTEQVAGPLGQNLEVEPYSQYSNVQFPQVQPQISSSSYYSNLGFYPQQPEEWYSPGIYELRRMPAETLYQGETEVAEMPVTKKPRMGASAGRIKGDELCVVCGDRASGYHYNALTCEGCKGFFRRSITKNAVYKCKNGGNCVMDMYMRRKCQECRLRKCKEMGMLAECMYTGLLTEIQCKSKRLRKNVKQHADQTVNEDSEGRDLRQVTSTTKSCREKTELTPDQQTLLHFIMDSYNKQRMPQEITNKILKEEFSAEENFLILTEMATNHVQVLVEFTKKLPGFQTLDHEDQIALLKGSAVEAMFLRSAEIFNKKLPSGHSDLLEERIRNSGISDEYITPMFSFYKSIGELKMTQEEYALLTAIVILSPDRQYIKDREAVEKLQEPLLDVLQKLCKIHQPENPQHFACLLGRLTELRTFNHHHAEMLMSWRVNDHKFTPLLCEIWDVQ

CN1C(=O)CCS(=O)(=O)C1c1ccc(Cl)cc1 (configuration not stated)
not listed: [18] | [19] | [20]
inactive: all other assays above

Cc1ccccc1N
not listed: [6] | [7] | [19] | [20]
inactive: all other assays above

COP(=S)(OC)Oc1ccc(SC)c(C)c1
not listed: [18] | [19] | [20]
inactive: all other assays above

C=CCN=C=S
not listed: [18]
inactive: all other assays above

N#Cc1cccc(C#N)c1
not listed: [18] | [19] | [20]
inactive: all other assays above

Cc1cccc(N)c1C
not listed: [18]
inactive: all other assays above

CCOP(=S)(OCC)Oc1ccc([N+](=O)[O-])cc1
not listed: [6] | [7] | [19] | [20]
inactive: all other assays above

CN(C)CCC#N
not listed: [18] | [19] | [20]
inactive: all other assays above

COS(=O)(=O)OC
not listed: [18] | [19] | [20]
inactive: all other assays above

Cc1cc(Cl)ccc1OC(C)C(=O)O (configuration not stated)
not listed: [6] | [7] | [19] | [20]
inactive: all other assays above

O=C(O)C1C(C(=O)O)C2(Cl)C(Cl)=C(Cl)C1(Cl)C2(Cl)Cl (configuration not stated)
not listed: [6] | [7] | [18]
inactive: all other assays above

CN(C)C(=O)Cl
not listed: [18] | [19] | [20]
inactive: all other assays above

Nc1ccc([As](=O)(O)O)cc1
not listed: [7] | [19] | [20]
inactive: all other assays above

Cl/C=C/Cl
not listed: [18] | [19] | [20]
inactive: all other assays above

Oc1c(Br)cc(Br)cc1Br
not listed: [6] | [7] | [19] | [20]
inactive: all other assays above

CNC(=O)O/N=C(\SC)C(=O)N(C)C
not listed: [18] | [19] | [20]
inactive: all other assays above

Cc1ccc(O)c(C)c1
not listed: [6] | [7] | [19] | [20]
inactive: all other assays above

N#CN=C(N)N
not listed: [18]
inactive: all other assays above
